# From PubChem BioAssay
# CSC inhib: blocks cancer stem cells | cancer stem cell-like cells viability, luminescence | inhibition, % at 7.5 µM | actives 1.1% (n = 300,000); in the data active means inhibition above about 75%; tested in HMLE shEcad cells
# Gli-Sufu antag: antagonists of Gli-Sufu signaling. actives 0.74% (n = 340,000). Sufu-KO-LIGHT fibroblasts, Gli luciferase reporter luminescence. inhibition, % at 5 µM. AID 588413;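 active means inhibition above about 55%, limit read from the data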;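 further: 0% = DMSO-treated cells and 100% = wells with medium but no cells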
# Jurkat NFkB inh: inhibitors of the PMA/ionomycin-induced NF-kB reporter in Jurkat cells; PMA/ionomycin-induced NF-kB luciferase reporter, luminescence; inhibition, % at 4 µM; actives 0.53% (n = 330,000); in the data active means inhibition above about 50%
# Beta cell apopt: beta cell apoptosis inhibition. INS-1E cytokine-induced death, ATP luminescence, 48 h; percent of positive-control rescue, neutral wells zero. protection from apoptosis, % (test concentration not listed). actives 0.8% (n = 300,000);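 active means Every replicate reaches about 75%, or at least half do and their mean reaches it too, limit read from the data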;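 further: 0% = cytokine-treated negative control wells and 100% = positive control rescue; higher means more ATP so stronger rescue from cytokine killing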
# Mdm2-MdmX inh: inhibitors of human Mdm2/MdmX interaction; inhibition, % at 8 µM; actives 3% (n = 330,000); AID 485346; SaOS-2 split-luciferase Mdm2/MdmX complementation, luminescence; O15151+Q00987;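 active means inhibition of at least 50% at 8 µM in the primary screen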
# Target sequence (O15151 whole entry, looked up): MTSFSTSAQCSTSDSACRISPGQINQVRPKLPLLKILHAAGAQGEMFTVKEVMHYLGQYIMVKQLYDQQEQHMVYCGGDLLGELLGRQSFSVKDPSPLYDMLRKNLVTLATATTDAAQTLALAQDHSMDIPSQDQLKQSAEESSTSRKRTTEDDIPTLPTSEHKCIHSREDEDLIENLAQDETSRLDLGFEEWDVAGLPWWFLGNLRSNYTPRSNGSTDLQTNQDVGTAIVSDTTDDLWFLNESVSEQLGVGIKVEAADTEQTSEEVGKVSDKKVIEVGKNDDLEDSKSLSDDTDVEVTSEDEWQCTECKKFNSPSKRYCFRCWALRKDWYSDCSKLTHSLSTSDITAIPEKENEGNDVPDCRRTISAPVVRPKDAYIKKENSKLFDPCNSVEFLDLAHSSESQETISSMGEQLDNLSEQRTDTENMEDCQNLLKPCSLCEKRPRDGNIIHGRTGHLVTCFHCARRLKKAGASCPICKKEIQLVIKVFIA
# Target sequence (Q00987 whole entry, looked up): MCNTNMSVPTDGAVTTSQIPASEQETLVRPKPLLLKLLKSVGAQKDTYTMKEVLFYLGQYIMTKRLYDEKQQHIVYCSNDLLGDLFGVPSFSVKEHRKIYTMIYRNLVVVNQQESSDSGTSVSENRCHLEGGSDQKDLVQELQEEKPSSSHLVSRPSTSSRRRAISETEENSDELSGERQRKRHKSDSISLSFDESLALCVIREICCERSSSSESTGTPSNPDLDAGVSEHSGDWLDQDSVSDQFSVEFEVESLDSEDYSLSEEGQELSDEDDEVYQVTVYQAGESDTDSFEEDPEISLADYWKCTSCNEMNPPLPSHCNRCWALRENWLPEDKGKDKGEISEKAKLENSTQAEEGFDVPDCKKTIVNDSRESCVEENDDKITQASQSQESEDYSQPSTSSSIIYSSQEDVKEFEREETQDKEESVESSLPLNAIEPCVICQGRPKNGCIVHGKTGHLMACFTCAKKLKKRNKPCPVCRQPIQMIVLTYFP
# 697 NFkB inh: lowers PMA/ionomycin-induced NF-kB signal in 697 B cells | 697 B-cell NF-kB luciferase reporter, 16 h | inhibition, % at 4 µM | actives 0.33% (n = 330,000) | AID 435022; in the data active means inhibition above about 35%
# Gli antag conf: Gli-SUFU antagonism confirmation, single concentration. actives 40% (n = 2,500). inhibition, % at 5 µM. AID 602428. Sufu-KO-LIGHT cells, Gli luciferase reporter, luminescence. shares compounds with Gli-Sufu antag;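 active means mean inhibition at 5 µM reaching about 45%, limit read from the data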;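 further: plate controls were DMSO-treated cells for no effect and wells lacking cells for full effect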
# SufuKO cytotox: cytotoxicity counter-screen for Gli-SUFU antagonists; shares compounds with Gli-Sufu antag; Sufu-KO-LIGHT cells cytotoxicity, ATP luminescence; cytotoxicity, % at 5 µM; actives 32% (n = 2,500); AID 651994;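 active means mean cytotoxicity at 5 µM above about 25%, limit read from the data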;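 further: cells exposed to compound overnight for roughly 16 to 18 hours; plate controls were DMSO wells with cells for no effect and medium without cells for full effect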
# Wnt3a counter: counter-screen for Gli-SUFU antagonists: Wnt3a reporter inhibition; inhibition, % at 6.25 µM; Wnt-LIGHT cells, Wnt3a-driven luciferase reporter, luminescence; actives 20% (n = 2,500); shares compounds with Gli-Sufu antag; AID 651995;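 active means mean inhibition above about 25%, limit read from the data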
# The depositor's hits bear a star; nt = not tested or not shown. Only some compounds are listed: those with a hit (about 4.5% of all), similar ones and a draw of the others.
SMILES,CSC inhib,Gli-Sufu antag,Jurkat NFkB inh,Beta cell apopt,Mdm2-MdmX inh,697 NFkB inh,Gli antag conf,SufuKO cytotox,Wnt3a counter
CC(c1ccc(F)cc1)n1cc(C(=O)NCCN(C)C)nn1 (stereo not given),62,57*,-31,-11,-7,-35,29,21,6
COc1ccc(CNCC(O)(c2ccccc2)c2ccccc2)cc1OC,-1,53,12,21,17,3,15,14,-11
COc1cccc(CN(Cc2ccco2)S(=O)(=O)c2ccc(S(=O)(=O)NCc3ccccc3)cc2)c1OC,2,6,3,16,44,14,nt,nt,nt
CC(C)n1c(NCCc2ccccc2)nc2c1c(=O)n(C)c(=O)n2C,13,51,23,nt,33,-58,59*,38*,-5
NS(=O)(=O)c1cnccc1NCCc1ccccc1,-13,4,7,-2,17,6,nt,nt,nt
CCN1CCN(CC(=O)c2c(C)n(C)c3ccc(OC)cc23)CC1,-2,62*,-8,-2,-6,-7,11,10,-7
CN1CCN(/C=N/c2sc3c(c2C#N)CCCCC3)CC1,18,80*,-99,3,-101,-118,-31,7,-196
Cn1c(-c2nnn(-c3ccc(F)cc3)n2)cc2ccccc21,-1,nt,-140,-1,-243,-142,nt,nt,nt
CCC(=O)Nc1cccc(-n2nnnc2SCC(=O)N2CCCCC2)c1,10,59*,-15,1,8,-1,7,15,1
O=C(NC1CCCCCCC1)c1cc(COc2ccc3ncccc3c2)on1,nt,73*,nt,nt,nt,nt,73*,28*,-12
CC1CC1C(=O)OCC(=O)NNC(=O)c1ccc([N+](=O)[O-])cc1 (stereo not given),nt,-3,-1,-6,-2,2,nt,nt,nt
Cc1ccc(C(=O)OCC(=O)c2ccc(S(=O)(=O)N3CCCCC3)cc2)o1,-5,-9,2,-6,14,6,nt,nt,nt
COc1ccc(/C=C/C(=O)OCC(=O)NC2CCCC2)c(OC)c1,-2,3,-6,-2,11,19,nt,nt,nt
CCCOc1ccc(C(F)(F)F)cc1NC(=O)c1cc(C)on1,nt,-14,-2,5,14,2,nt,nt,nt
COc1ccc(N(CC(=O)NC2CC2)S(=O)(=O)c2ccccc2)cc1,-6,28,3,-7,-10,2,nt,nt,nt
CCc1ccc(C)[n+](CC(=O)c2cccs2)c1,-8,nt,-7,2,-13,6,nt,nt,nt
COC(=O)c1ccc(OCC2c3cc(OC)c(OC)cc3CCN2C(C)=O)cc1 (stereo not given),-1,10,25,-2,-1,-28,nt,nt,nt
Cc1ccc(S(=O)(=O)N2CCN(C(=O)C3CCN(c4ncnc5sc(C)c(C)c45)CC3)CC2)c(C)c1,nt,67*,nt,nt,nt,nt,60*,6,-42
O=C(/C=C/c1ccco1)Nc1ccc(-c2nc3ccccc3[nH]2)cc1,66,67*,nt,-2,nt,nt,55*,8,-22
N#CC1=C(N)OC(c2ccccc2)=C(C#N)C1c1ccc2c(c1)OCO2 (stereo not given),-11,-1,-2,1,-18,7,nt,nt,nt
CCN(CC)S(=O)(=O)c1ccc(S(=O)(=O)Nc2c(C)nn(C)c2C)cc1,-5,65*,32,56,5,-60,54*,18,25*
O=C(Cn1nnc(-c2ccccc2)n1)N/N=C/c1cccc([N+](=O)[O-])c1,-3,50,22,-5,-10,-3,21,0,-4
CCN(/C=N/c1sc2c(c1C#N)CCCCC2)CC,0,-77,-103,0,-81,-73,nt,nt,nt
